Source: PubChem BioAssay
ALDH1A1 block – ALDH1A1 (human) enzyme inhibition | P00352 | 220,000 tested, 7.3% active | Purified ALDH1A1, NADH fluorescence, propionaldehyde substrate | AID 1030 | Potency, µM (doses to about 75.3 µM), for the others: top-dose activity, negative = inhibition, most hits filed as inhibitors;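 further: potency means the concentration at half of the fitted maximal effect; plate controls were no enzyme wells and a reference inhibitor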
IMPase inh – cell-permeable inhibitors of inositol monophosphatase (IMPase); inhibition (IP1 accumulation), % at 46.1 µM; AID 901; 120,000 tested, under 10 active; CHO-M1 cells, IP1 accumulation, HTRF TR-FRET ratio; active means well fitted curve in the direction sought with a large enough effect in the signal ratio, not every such curve was filed as active; inconclusive means small, poorly fitted or top-dose-only effect, or a change in a side signal; inactive means no such curve, though single readings can be large or run the other way; the % refers to the signal ratio;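 further: cells stimulated with carbachol in lithium chloride buffer; plate controls were DMSO basal wells for no effect and reference inhibitor wells for full effect; higher means more IMPase inhibition seen as more IP1 and lower FRET ratio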
Target sequence (P97697 whole entry, looked up): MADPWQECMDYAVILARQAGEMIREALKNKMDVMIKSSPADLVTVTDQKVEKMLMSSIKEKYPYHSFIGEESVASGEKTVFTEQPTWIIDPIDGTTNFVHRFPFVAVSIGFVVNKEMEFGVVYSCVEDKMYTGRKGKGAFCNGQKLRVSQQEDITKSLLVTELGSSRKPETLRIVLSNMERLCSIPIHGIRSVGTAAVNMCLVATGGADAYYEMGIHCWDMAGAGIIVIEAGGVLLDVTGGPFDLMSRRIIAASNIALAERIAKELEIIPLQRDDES
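Cellular IMPase inhibition is scored as a rise in cytosolic IP1, detected by competitive TR-FRET between d2-labelled IP1 and a europium anti-IP1 antibody. M1-expressing CHO cells were stimulated with carbachol for 30 min at 37C, with lithium (50 mM LiCl) present in the buffer.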
IMPase Li cell – IMPase inhibition in cells with lithium potentiation. 210,000 tested, 0.35% active. Potency, µM (series often up to 59.4 µM), for the others: top-dose activity, negative = IMPase inhibition, hits mostly inhibitors. CHO-M1 cells, IP1 TR-FRET (IP-One), carbachol + lithium. AID 1457; active means well fitted inhibition curve with a large enough effect; inconclusive means small, poorly fitted or top-dose-only effect; inactive means no such curve, though single readings can be large or run the other way;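 further: IP1 builds up when IMPase is blocked and the TR-FRET signal falls; potency means the concentration at half of the fitted maximal effect; plate controls were basal vehicle for no effect and high inhibitor control for full effect; nearly all actives have a fitted effect of over 50% in size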
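CHO-M1, 2000 cells/well, 16–30 h culture; cpd + low Li+, 30 min 37C; lysis with d2-IP1/Eu-anti-IP1 Ab, 10 min RT; TR-FRET 665/620 ratio and 620 channel; AC50 via Hill.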
PNC inhibitor – inhibitors of perinucleolar compartment assembly | PC3M PTB-GFP, PNC prevalence imaging, 16 h; hits give low values | activity change (PNC), negative = inhibition, % at 10 µM | 140,000 tested, 3.1% active | AID 2417;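 active means readout at or below -70, meaning at least 70% loss of cells showing the perinucleolar compartment, a nuclear body marking cancer cells; inconclusive means readout between -30 and a set limit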;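 further: plate controls were DMSO wells for no effect and camptothecin positive control wells for full effect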
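Read-out is percentage of cells bearing a perinucleolar compartment, from automated 20x imaging of fixed, Hoechst-stained PC3M PTB-GFP cells. Cells were seeded 4 h, then exposed 16 h to compound (23 nl of library stock) in duplicate plates.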
HPGD block – inhibitors of human 15-hydroxyprostaglandin dehydrogenase (HPGD); P15428; purified HPGD, NADH fluorescence kinetic, PGE2 substrate; Potency, µM, for the others: at the top dose activity change, negative = inhibition, actives largely listed as inhibitors; 150,000 tested, 4.3% active; AID 894; further: potency means the concentration at half of the fitted maximal effect
Target sequence (P15428 whole entry, looked up): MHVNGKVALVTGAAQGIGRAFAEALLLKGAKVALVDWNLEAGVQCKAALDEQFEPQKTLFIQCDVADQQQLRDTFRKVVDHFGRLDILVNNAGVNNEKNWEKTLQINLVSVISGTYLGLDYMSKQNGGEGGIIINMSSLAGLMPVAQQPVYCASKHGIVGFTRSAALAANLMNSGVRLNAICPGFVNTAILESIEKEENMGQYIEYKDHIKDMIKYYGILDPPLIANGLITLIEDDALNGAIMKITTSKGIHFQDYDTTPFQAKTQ
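NADH formation kinetics: reaction with 30 uM PGE2 and 1 mM NAD+ (final), 20 nM enzyme, Tris-HCl pH 8 with Tween 20, after 15 min compound preincubation at room temperature. Fluorescence change, last versus first of five reads.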
* marks the source's active call; other numbers are inactive results; ? = inconclusive; / = not tested or not shown; [ ] = another dose, or the depositor's remark. The list is not random: actives were taken first. Their share in the collection is about 11%. Unless noted, the call rests on the fitted dose curve; in most records, active means well fitted inhibition curve with a large enough effect (not every such curve was filed as active); inconclusive means small, poorly fitted or top-dose-only effect, or another doubt; inactive means no such curve, though single readings can be large or run the other way. Unless noted, on the % scale 0 is the no-effect control and ±100 the full control effect.

SMILES	ALDH1A1 block	IMPase inh	IMPase Li cell	PNC inhibitor	HPGD block
CCCCCCC(=O)Cc1cc(OC)c(OC)cc1/C=C(/C(C)=O)C(=O)OC	-2%[13.5 µM]	/	/	/	/
O=C(c1cccs1)N(Cc1nc2sc3c(c2c(=O)[nH]1)CCCC3)C1CCCC1	?	-6	3%[38.3 µM]	-92*	?
O=C(COc1ccc(Cl)cc1)NCc1nnc(SCC(=O)Nc2ccccc2)o1	?	16	14%[38.3 µM]	?	-20%
CC1=C2[C@@H]([C@H](C)CC[C@H]2/C=C(\C)C(=O)O)[C@H](O)C1	?	/	-2%	/	-10%
O=C(/C=C/c1ccc(Cl)cc1)Nc1ccccc1N1CCOCC1	9%	/	0%	36	-11%
CC(C)N1CCc2c(sc(NC(=S)NC(=O)c3ccccc3)c2C#N)C1	13µM*	12	0%	?	?
COc1cc(C2CC(=O)c3cnc(N4CCN(Cc5ccccc5)CC4)nc3C2)cc(OC)c1OC (configuration not stated)	?	-4	11%	18	?
Cc1ccc(Sc2c(C)nn(C(=O)c3ccc(Cl)cc3)c2C)cc1	/	-3	/	/	/
N#CC1=C2SCN(Cc3ccco3)CN2C(=O)CC1c1ccccc1F (configuration not stated)	10µM*	0	6%[38.3 µM]	24	18µM*
O=C(COC(=O)c1ccccc1Br)NCCN1C(=O)CSC1=O	14µM*	/	-16%	/	/
Oc1ccc2ccccc2c1C=Nc1ccc(N2CCOCC2)cc1	4.5µM*	6	58%[38.3 µM]	-23	20µM*
NCCn1c(-c2ccccc2)cc(C(=O)O)c1-c1ccccc1F	?	/	10%	-81*	-19%
c1ccc(-c2[nH]ncc2CN2CCN(Cc3ccc4c(c3)OCO4)CC2)cc1	-6%	/	/	/	/
COc1ccc(OCCC(=O)OCC(=O)NCCc2ccccc2)cc1	?	/	-4%	/	/
Cn1cnnc1SCC(=O)Nc1ccc2nc(SCc3ccccc3Cl)sc2c1	25µM*	12	6%	14	-19%
COCCNc1nnc(SCC(=O)Nc2sc3c(c2C(=O)c2ccccc2)CCCC3)s1	28µM*	20	21%	7	-26%
S=C(NC1CCCCC1)N(CCc1ccccc1)CCc1ccccc1	-5%	-9	/	69	/
COc1ccc(NCc2nnc(SCC(=O)NCc3ccccc3)n2-c2ccccc2OC)cc1	?	12	21%	-106*	2%
Fc1ccc(-n2c(-c3ccc4ccccc4n3)n[nH]c2=S)cc1Cl	1%	/	2.8µM*	/	/
O=C(NCc1ccccc1)c1cc2nc(C3CC3)cc(C(F)(F)F)n2n1	-7%	1	-9%[38.3 µM]	35	-23%
COc1cccc(/C=C/c2nc3c(cnn3-c3ccccc3)c(=O)[nH]2)c1	?	/	-6%	/	/
O=C(C[C@@H](c1ccccc1)N1CCCCC1)c1ccccc1	14%[13.5 µM]	/	7%	/	?
Nc1nc(SCC(=O)N2CCCc3ccccc32)[nH]c(=O)c1-c1ccccc1	22µM*	2	34%[38.3 µM]	-17	-16%
Cc1cccc(NC(=O)/C(C#N)=C\c2cn(CC(=O)O)c3ccccc23)c1	20µM*	/	9%	/	/
CCOc1ccccc1Nc1cc(C)nc2nc(C)nn12	-6%	-8	8%	11	1.6µM*
SMILES	ALDH1A1 block	IMPase inh	IMPase Li cell	PNC inhibitor	HPGD block
COc1ccc(CNC(=O)CCS(=O)(=O)c2cccc3nonc23)cc1	18µM*	8	16%[38.3 µM]	3	-6%
CC12CCC(c3n[nH]c(=S)nc31)C2(C)C (configuration not stated)	20µM*	/	0%	-113*	?
O=C(Nc1ccc(Cl)cc1C(F)(F)F)C(Sc1nnc(-c2cccs2)o1)c1ccccc1 (configuration not stated)	2.8µM*	12	/	27	/
CCSCCOC(=O)C1=C(C)NC2=C(C(=O)CCC2)C1c1coc2ccccc2c1=O (configuration not stated)	-4%	4	-16%[38.3 µM]	?	-2%
CC1=CC(C)(C)N2C(=O)C3(C(C#N)=C(N)Oc4cc(O)ccc43)c3cccc1c32 (configuration not stated)	9%	-12	17%[38.3 µM]	6	-16%
CCOc1ccccc1C(=O)Nc1nnc(C(C)C)s1	1.3µM*	3	12%[38.3 µM]	25	-12%
Cc1cc2nn(-c3ccccc3)nc2cc1NC(=O)COc1ccc(Cl)cc1	/	-8	/	/	/
O=C(CN(c1cc(C(F)(F)F)ccc1Cl)S(=O)(=O)c1ccccc1)NCCc1ccccc1	/	10	/	/	/
O=C(C[n+]1ccccc1)Nc1c(Cl)cc(Cl)cc1Cl	7.9µM*	/	16%	/	/
C[C@]12CCC(=O)C=C1CCC1C2C(O)C[C@]2(C)C1CC[C@]2(O)C(=O)COC(=O)CCC(=O)O (some centres not stated)	-8%	/	11%	/	-11%
